Among the data in PubChem BioAssay (NCATS) are Potency and outcome values, retold here.

Several values for one entry are separate records, joined by “and”; a condition that tells them apart may be missing. Identical values can stand only once. Inconclusive results are not listed. Activity calls are given as the source filed them. Unless noted, calls follow the shape of the dose curve; as a rule, active = well fitted curve in the direction sought with a large enough effect; inconclusive = small, poorly fitted or top-dose-only effect, or another doubt; inactive = no such curve, though single readings can be large; an effect the other way counts as inactive or inconclusive.

Test [1] is described as follows: qHTS to identify inhibitors of the type 1 interferon - major histocompatibility complex class I in skeletal muscle: primary screen against the NCATS Mechanism Interrogation Plate v5.0 (MIPE) Libary (AID 1347411). Also: nearly all actives have a fitted effect of over 65% in size. Also: potency is read from the fitted curve at half-maximal effect. A digest of the protocol: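 Immortalized human C25cl48 myoblasts with HiBit knocked into endogenous HLA-B*08:01 were stimulated with 4.0 ng/ml IFN-beta and exposed to compounds (11-point 1:3 titration, top 46 uM final) for 24 hrs at 37 C; HiBiT lytic luminescence measured.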
On the technique in general: qHTS replaces the single test concentration by a dilution series.

The target of test [2] is Protein phosphatase 1D (Homo sapiens) (UniProt O15297). The experiment in a line: Rhodamine-PBP qHTS Assay for Modulators of WT P53-Induced Phosphatase 1 (WIP1) (AID 1347425). A digest of the protocol:
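Steps: enzyme with Rh-PBP sensor and compounds, room-temperature incubation of 1 hr, baseline read, addition of VEPPL-pS-QETFS (10 uM final), kinetic fluorescence reads at 525/598 nm. Activity equals final minus baseline signal.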

Test [3] is described as follows: Primary qHTS for inhibitors of La Crosse Virus (LACV) - induced cell death in SH-SY5Y cells (AID 1508616).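 Also: top concentration of the series differs between compounds; higher means more rescue of cells from virus-induced death.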 A digest of the protocol:
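Luminescent ATP readout (ATPLite 1step, 5 min room temperature) measured rescue from LACV-induced death after 6 days of infection at 0.01 MOI; normalized to infected DMSO wells and uninfected DMSO wells.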

Test [4] in a line: A High-Content qHTS Against Drug Library for the Identification of Small Molecules that Inhibit DYT1 Early Onset Primary Dystonia-Associated Cell Pathology (AID 1645839; calls by dose curve; also: series mostly up to about 46 µM). A digest of the protocol: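 Flp-In T-REx 293 cells with tetracycline-inducible EGFP-delE hTOR1A (WT EGFP-hTOR1A as reference), 800 cells/well; compound added with tetracycline, 48 h at 37 C. Fixed, permeabilized cells imaged; %pathology (punctate TorsinA) primary, cell count counterscreen.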

Test [5] deals with Cytochrome P450 2D6 (Homo sapiens) (UniProt P10635). As to the kind of experiment: Cytochrome P450 family 2 subfamily D member 6 (CYP2D6) small molecule antagonists: luciferase biochemical (cell-free) qHTS assay (AID 1645840; active = well fitted curve in the direction sought with a large enough effect in the repeat runs; an effect the other way counts as inactive or inconclusive; also: nearly all actives have a fitted effect of over 55% in size; also: potency is read from the fitted curve at half-maximal effect). A digest of the protocol:
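P450-Glo luminescent screen: recombinant CYP2D6 enzyme–proluciferin substrate mix preincubated with compound 10 min at room temperature, then NADPH regeneration added for 1 h at room temperature. Detection reagent added for 20 min; luciferin light read as relative luminescence units.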

Test [6] deals with Cytochrome P450 2C9 (Homo sapiens) (UniProt P11712). As to the kind of experiment: Cytochrome P450 family 2 subfamily C member 9 (CYP2C9) small molecule antagonists: luciferase biochemical (cell-free) qHTS assay (AID 1645842; active = well fitted curve in the direction sought with a large enough effect in the repeat runs; an effect the other way counts as inactive or inconclusive; also: nearly all actives have a fitted effect of over 55% in size; also: potency is read from the fitted curve at half-maximal effect). A digest of the protocol:
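Luminescence, after 20 min with luciferin detection reagent, reflected CYP2C9 turnover during a 1 h NADPH-driven reaction at 37C. Enzyme-substrate mix contained 0.4% bovine serum albumin and was preincubated with compound 10 min at room temperature.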

Test [7] can be described thus: Primary qHTS for inhibitors of nuclear receptor binding SET domain protein 2 (NSD2) in an isogenic RCH-ACV NSD2 p.E1099K mutant (9B) (AID 1645876). Also: nearly all actives have a fitted effect of over 70% in size. Also: potency is read from the fitted curve at half-maximal effect.
Test [8] is described as follows: Validation qHTS assay for inhibitors of Activation Induced Cytidine Deaminase (AID): UDG Counterscreen signal (AID 1347427). A digest of the protocol: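 Counterscreen read of UDG activity (2 U/mL, 4/3x) in the FRET deamination format with AID (1 uM, 4/3x), DJC20/DJC23 substrates (250 nM, 4x), 4 h at room temperature. NaOH stop, fluorescence at 560 ex/665 em.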
For test [9], the target named is Single-stranded DNA cytosine deaminase (Homo sapiens) (UniProt Q9GZX7). As to the kind of experiment: Validation qHTS assay for inhibitors of Activation Induced Cytidine Deaminase (AID): AID signal (AID 1347429). A digest of the protocol: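 AID and UDG were combined and compounds added at final up to 114 uM, then DJC20/DJC23 FRET substrate was added for 4 hr at room temperature. NaOH was then added for 30 min before fluorescence was read at 540/590 nm.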

Test [10] concerns the target Calcium and integrin-binding protein 1 (Homo sapiens) (UniProt Q99828). The experiment in a line: Validation qHTS for Identification of Calcium Integrin Binding protein 1 (CIB1) Competitor (AID 1508618). A digest of the protocol: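 In this qHTS validation, the LOPAC set (up to 114 uM) was tested for blocking CIB1 binding to a fluorescein-tagged alphaIIb peptide, with FP detection at 480/540 nm.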

The target is the same in test [11]. The experiment in a line: Primary qHTS for Identification of Calcium Integrin Binding Protein 1 (CIB1) Competitor (AID 1508620). Also: top concentration of the series differs between compounds. A digest of the protocol: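 Fluorescence polarization competition: GST-tagged CIB1 (1 uM final) preincubated with compound 15 min at room temperature, then FITC-labelled alphaIIb peptide (100 nM final) added. After 15 min at room temperature, polarization read at Ex 480/Em 540.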

Test [12] is described as follows: Primary qHTS for small molecule stabilizers of the endoplasmic reticulum resident proteome: Secreted ER Calcium Modulated Protein (SERCaMP) assay (AID 1508630). A digest of the protocol: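 GLuc-SERCaMP-expressing SH-SY5Y cells, pretreated 16 h with compound, are challenged with thapsigargin to empty ER calcium stores; after 4 h, coelenterazine is added directly to the medium and luminescence is imaged.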

For a further test, the target named is Papain (Carica papaya) (UniProt P00784). The experiment in a line: Primary qHTS assay for inhibitors of the protease papain (AID 1645873).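 Also: papain turnover of Z-FR-AMC read as the AMC fluorescence gain over 10 min; series mostly up to about 50 µM.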
Test [13] can be described thus: Confirmatory qHTS for small molecule stabilizers of the endoplasmic reticulum resident proteome: Secreted ER Calcium Modulated Protein (SERCaMP) assay (AID 1508628). Also: potency is read from the fitted curve at half-maximal effect; nearly all actives have a fitted effect of over 40% in size. A digest of the protocol:
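We seeded SH-SY5Y-GLuc-SERCaMP cells, added compounds (three concentrations in the primary run, eleven up to 76.6 uM in confirmation), incubated 16 h, depleted ER calcium with thapsigargin, and read luciferase 4 h later.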

In test [14] the target is N-terminal Xaa-Pro-Lys N-methyltransferase 1 (Homo sapiens) (UniProt Q9BV86). The experiment in a line: Confirmatory qHTS for Inhibitors of N-terminal methyltransferase 1 (NTMT1): MTaseGlo Assay (AID 1645874). Also: potency is read from the fitted curve at half-maximal effect; nearly all actives have a fitted effect of over 65% in size. A digest of the protocol: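 Compounds are incubated with 125 nM NTMT1 and 100 uM SAM for 15 min before the SPKRIA peptide (1 uM) starts a 30 min room-temperature methylation. SAH is measured by coupled luciferase luminescence and curves fitted to a Hill equation.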
Chain of N-terminal Xaa-Pro-Lys N-methyltransferase 1 (Homo sapiens) (Q9BV86 whole entry, looked up): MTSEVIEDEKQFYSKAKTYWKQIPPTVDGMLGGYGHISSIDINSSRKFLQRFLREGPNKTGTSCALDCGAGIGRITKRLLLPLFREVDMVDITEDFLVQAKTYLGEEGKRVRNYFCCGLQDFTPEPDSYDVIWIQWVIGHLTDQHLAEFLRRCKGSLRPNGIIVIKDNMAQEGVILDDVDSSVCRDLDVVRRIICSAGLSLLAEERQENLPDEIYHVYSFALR

Chain of Protein phosphatase 1D (Homo sapiens) (O15297 whole entry, looked up): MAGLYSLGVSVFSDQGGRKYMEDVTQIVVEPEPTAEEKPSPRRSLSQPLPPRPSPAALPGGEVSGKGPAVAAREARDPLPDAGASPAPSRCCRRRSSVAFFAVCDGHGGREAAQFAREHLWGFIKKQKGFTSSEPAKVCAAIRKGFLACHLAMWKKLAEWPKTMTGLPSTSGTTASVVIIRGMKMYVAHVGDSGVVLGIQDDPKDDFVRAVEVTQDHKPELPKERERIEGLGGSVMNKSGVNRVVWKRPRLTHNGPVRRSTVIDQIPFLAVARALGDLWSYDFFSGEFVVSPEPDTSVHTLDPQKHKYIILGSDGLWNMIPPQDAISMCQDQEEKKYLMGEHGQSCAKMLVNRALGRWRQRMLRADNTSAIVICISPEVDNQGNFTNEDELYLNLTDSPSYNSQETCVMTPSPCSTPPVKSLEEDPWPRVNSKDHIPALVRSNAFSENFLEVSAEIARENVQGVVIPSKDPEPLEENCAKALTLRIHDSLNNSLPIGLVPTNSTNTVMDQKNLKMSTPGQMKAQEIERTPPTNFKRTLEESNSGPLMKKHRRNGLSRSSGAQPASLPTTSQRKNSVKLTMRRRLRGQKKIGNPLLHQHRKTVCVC
Chain of Cytochrome P450 2C9 (Homo sapiens) (P11712 whole entry, looked up): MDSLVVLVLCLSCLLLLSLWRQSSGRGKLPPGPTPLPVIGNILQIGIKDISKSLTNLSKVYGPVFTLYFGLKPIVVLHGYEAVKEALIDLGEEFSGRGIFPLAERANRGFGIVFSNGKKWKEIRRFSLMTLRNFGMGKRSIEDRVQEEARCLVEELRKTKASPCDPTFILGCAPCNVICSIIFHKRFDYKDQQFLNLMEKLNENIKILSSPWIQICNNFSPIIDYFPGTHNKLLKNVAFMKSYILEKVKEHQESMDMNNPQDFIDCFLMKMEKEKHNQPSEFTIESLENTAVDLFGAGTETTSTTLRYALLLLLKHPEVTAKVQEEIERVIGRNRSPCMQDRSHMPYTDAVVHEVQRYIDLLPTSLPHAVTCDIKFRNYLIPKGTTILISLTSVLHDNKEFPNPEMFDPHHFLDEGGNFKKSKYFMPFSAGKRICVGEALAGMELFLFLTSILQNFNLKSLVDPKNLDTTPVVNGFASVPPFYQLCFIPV
Chain of Papain (Carica papaya) (P00784 whole entry, looked up): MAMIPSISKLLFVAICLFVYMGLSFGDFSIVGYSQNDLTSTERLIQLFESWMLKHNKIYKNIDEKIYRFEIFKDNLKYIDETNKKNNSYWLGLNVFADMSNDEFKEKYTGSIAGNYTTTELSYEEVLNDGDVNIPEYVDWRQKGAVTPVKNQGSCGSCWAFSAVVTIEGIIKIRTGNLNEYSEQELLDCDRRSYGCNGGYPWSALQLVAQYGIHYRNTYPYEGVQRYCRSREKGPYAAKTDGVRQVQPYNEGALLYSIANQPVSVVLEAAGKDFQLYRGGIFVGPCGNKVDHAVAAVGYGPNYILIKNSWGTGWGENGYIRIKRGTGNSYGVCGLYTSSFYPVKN
Chain of Calcium and integrin-binding protein 1 (Homo sapiens) (Q99828 whole entry, looked up): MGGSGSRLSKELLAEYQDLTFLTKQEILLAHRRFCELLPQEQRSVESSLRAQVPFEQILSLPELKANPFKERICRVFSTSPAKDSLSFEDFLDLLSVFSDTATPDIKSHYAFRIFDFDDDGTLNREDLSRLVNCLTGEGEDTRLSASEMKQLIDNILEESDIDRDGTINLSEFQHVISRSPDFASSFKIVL
Chain of Cytochrome P450 2D6 (Homo sapiens) (P10635 whole entry, looked up): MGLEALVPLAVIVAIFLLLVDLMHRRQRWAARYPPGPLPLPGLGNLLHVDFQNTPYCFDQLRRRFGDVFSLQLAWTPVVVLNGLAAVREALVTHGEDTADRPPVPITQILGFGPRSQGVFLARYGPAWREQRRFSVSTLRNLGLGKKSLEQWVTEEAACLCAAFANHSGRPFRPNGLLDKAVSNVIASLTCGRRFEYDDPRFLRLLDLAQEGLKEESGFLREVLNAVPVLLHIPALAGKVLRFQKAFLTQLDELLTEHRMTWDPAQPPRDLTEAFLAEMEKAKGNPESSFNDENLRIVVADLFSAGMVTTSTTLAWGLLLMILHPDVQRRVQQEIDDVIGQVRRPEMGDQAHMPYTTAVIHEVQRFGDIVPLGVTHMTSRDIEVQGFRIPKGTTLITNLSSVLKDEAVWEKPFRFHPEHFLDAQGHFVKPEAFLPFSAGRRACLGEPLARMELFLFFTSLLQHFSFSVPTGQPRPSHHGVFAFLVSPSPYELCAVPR
Chain of Single-stranded DNA cytosine deaminase (Homo sapiens) (Q9GZX7 whole entry, looked up): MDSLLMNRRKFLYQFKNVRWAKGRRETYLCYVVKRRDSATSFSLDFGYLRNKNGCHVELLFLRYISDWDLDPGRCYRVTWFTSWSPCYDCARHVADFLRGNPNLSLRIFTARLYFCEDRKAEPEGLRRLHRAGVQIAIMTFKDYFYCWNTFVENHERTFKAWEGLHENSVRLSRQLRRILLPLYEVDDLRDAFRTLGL

In the case of `O=C(NCCO[N+](=O)[O-])c1cccnc1`, the Potency entry in [1], in test [3], in [4], in test [5], in test [6] and in test [7] was “inactive” throughout. Moreover, the outcome in test [2] was inactive.

In the case of `Nc1nc(OCc2ccccc2)c2[nH]cnc2n1`, the Potency result (in [1]; in test [8]; in test [3]; in test [11]; in test [12]; with Papain (Carica papaya)) was “inactive” each time. The outcome in test [9] and in [10] was inactive.

As for `Cc1cc(O)c2c(c1)C(=O)c1cc(O)cc(O)c1C2=O`, the Potency entry (in test [1]; in test [8]; in [3]; in [11]; with Papain (Carica papaya); in test [7]) was “inactive” each time. In addition, the outcome in [9] was inactive. For the same molecule, the Potency was 14.1 µM (active) in test [13] and 30.8 µM (active) in test [14].

As to `Nc1nc(N)c(N=O)c(OCC2CCCCC2)n1`, the Potency entry in test [1], in test [8], in test [3], in test [11], in test [5] and in [6] was “inactive” in each case. Further, the call in test [9] and in test [10] was inactive. For the same molecule, in test [7], the Potency was 7.31 µM (active) and 4.68 µM (active).

For `COc1cc2c(cc1OC)C1CC(=O)C(CC(C)C)CN1CC2` (configuration not stated), the Potency result in [1], in test [8], in [3], in test [12] and in [7] was “inactive” each time. Further, the outcome in test [9] and in test [10] was inactive.

For the molecule `O=C1c2c(O)cc(O)cc2OC(c2ccc(O)c(O)c2)C1O` (configuration not stated), the Potency result (in test [1]; in [8]; in test [3]; in test [11]; with Papain (Carica papaya)) was “inactive” in each case. The call in [9] was inactive.

For `Oc1ccc(-c2nc(-c3ccc(F)cc3)c(-c3ccncc3)[nH]2)cc1`, the Potency entry (in [1]; in [8]; in test [3]; in test [12]; with Papain (Carica papaya)) was “inactive” in each case. The molecule was classed as inactive in test [9] and in test [10]. The Potency is 39.8 µM (active) in test [14] and 5.25 µM (active) in [7].

Turning to `Clc1ccc(C(Cn2ccnc2)OCc2ccsc2Cl)c(Cl)c1` (configuration not stated), the Potency entry in [1], in test [3] and in test [11] was “inactive” in each case. For the same molecule, in test [2], the outcome was inactive. Further, the Potency in test [5] was 0.692 µM (active); in test [6], 0.0692 µM (active); in test [7], 18.6 µM (active).

Take `CCN(CC)CCOc1ccc(Cc2ccccc2)cc1`: the Potency result in test [1], in test [3], in test [12] and in [6] was “inactive” each time. Moreover, in [2], the call was inactive. Further, the Potency in test [5] is 6.17 µM (active).

As to `O=C1c2ccccc2-c2n[nH]c3cccc1c23`, the Potency in test [1] is 16.5 µM (active); in [7] it was 11.8 µM (active) and 14.6 µM (active). Also, the Potency entry (in test [8]; in test [3]; in test [11]; in test [12]; with Papain (Carica papaya)) was “inactive” throughout.

Consider `CCC(C)(Oc1ccc(C2(c3ccc(OC(C)(CC)C(=O)O)cc3)CCCCC2)cc1)C(=O)O` (configuration not stated), for which the Potency entry in test [1], in test [3], in [11], in test [4], in [5] and in test [6] was “inactive” throughout. The Potency entry in test [7] is “inactive”. Also, the molecule was called inactive in test [2].

Regarding `Cc1cc2cc3c(C)cc(=O)oc3c(C)c2o1`, the Potency result in test [1], in test [3], in [11], in test [12], in test [4] and in [5] was “inactive” each time. Also, the Potency entry in [6] and in test [7] was “inactive” throughout. In addition, in [2], the molecule was called inactive.
